Most compounds without a hit are left out; they make up all but 21% or so of the library.
Cycloheximide cs = counter-screen hit for Shiga toxin inhibitors, cycloheximide; cell reporter, cycloheximide protein synthesis inhibition counterscreen; max response, %; 300,000 compounds, 12% hits; in the data active = max response mostly above about 13%, no sharp cut-off; inactive = mostly below about 14%; also: read at 38.3 µM for the half of the compounds with a filed dose; 0% is about no effect
Shiga toxin inh = inhibitors of Shiga toxin in Vero cells | Vero cells, Shiga toxin protein synthesis inhibition reporter | inhibition, % at 38.7 µM | 290,000 compounds, 9.2% hits; in the data active = inhibition mostly above about 28%, no sharp cut-off; inactive = mostly below about 43%; also: 0% is about no effect
Pf growth 96h = inhibits malaria parasite growth, 96 h. Potency, µM (top dose mostly 28.7 µM), for inactives: top-dose activity change, negative = inhibition, most hits filed as inhibitors. P. falciparum luciferase reporter growth, 96 h. 320,000 compounds, 6.9% hits; active = well fitted inhibition curve with a large enough effect; inconclusive = small, poorly fitted or top-dose-only effect, or another doubt; inactive = no such curve, though single readings can be large or run the other way; also: potency is read from the fitted curve at half-maximal effect; % is scaled to controls: 0 for no effect and ±100 for the full control effect
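Infected RBCs, 2% Hct / 0.05% parasitemia final; luciferase-reporter P. falciparum; cpd 96 h, 37 C, 5% CO2; luciferase detection reagent; luminescence.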
SARS PLP yeast = SARS-CoV PLP inhibition in yeast. S. cerevisiae expressing SARS-CoV PLpro, growth rescue. Potency, µM (titrated, usually from 32.9 µM), without a hit: at the highest dose activity, positive = growth rescue, usual class: activators. 330,000 compounds, 0.19% hits; also: potency is read from the fitted curve at half-maximal effect; 0% is about no effect; nearly all actives have a fitted effect of over 55% in size
Pf growth 48h = P. falciparum growth inhibition at 48 hours (one generation); P. falciparum luciferase growth in erythrocytes, 48 h; Potency, µM (top dose mostly 28.7 µM), for the others: top-dose activity change, negative = inhibition, usual class: inhibitors; 310,000 compounds, 5.9% hits; AID 504832; active = well fitted inhibition curve with a large enough effect; inconclusive = small, poorly fitted or top-dose-only effect, or another doubt; inactive = no such curve, though single readings can be large or run the other way; also: potency is read from the fitted curve at half-maximal effect; % is scaled to controls: 0 for no effect and ±100 for the full control effect
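First compound was added to culture medium, then infected red cells at 0.1% parasitemia and 2% hematocrit (final). After incubation at 37 C under 5% CO2, luciferase detection reagent was dispensed and light output recorded.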
NS1 function inh = inhibitors of influenza NS1 protein function. Potency, µM (series often up to 46.1 µM), for inactives: top-dose activity, positive = more growth. 270,000 compounds, 0.4% hits. AID 2326; also: potency is read from the fitted curve at half-maximal effect; actives are rising curves; nearly all actives have a fitted effect of over 50% in size
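In this qHTS, NS1 from influenza A is expressed in budding yeast, where it slows growth. Cells are switched from glucose to 2% galactose medium (pH 6.0, -URA), treated with compound, and growth recovery is read at OD600.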
Starred values were filed as active, the others as inactive. Unless noted, calls follow the shape of the full dose curve.

For O=[N+]([O-])c1ccc([As](=O)(O)O)cc1 the results were Pf growth 96h 1.69µM* and Pf growth 48h 3.01µM*.
Cc1nc2ccccn2c1C(=O)/C=C/c1cccc([N+](=O)[O-])c1 was read as Cycloheximide cs 1.4, Shiga toxin inh -9.0, Pf growth 96h inconclusive, SARS PLP yeast 1.2%, Pf growth 48h inconclusive and NS1 function inh 0.1%.
Screening CC[C@H](C)[C@H](NC(=O)[C@H](CC(=O)O)NC(=O)[C@H](CC(C)C)NC(=O)[C@H](Cc1cnc[nH]1)NC(=O)[C@H](C)NC(=O)[C@H](Cc1ccccc1)NC(=O)[C@H](Cc1ccc(O)cc1)NC(=O)[C@@H](NC(=O)[C@H](C)NC(=O)[C@H](CCC(=O)O)NC(=O)[C@H](CCC(=O)O)NC(=O)[C@H](CC(=O)O)NC(=O)CCC(=O)O)C(C)C)C(=O)N[C@H](C(=O)N[C@@H](Cc1c[nH]c2ccccc12)C(=O)O)[C@@H](C)CC returned Cycloheximide cs -1.7 and Shiga toxin inh -7.8.
For C=CCOc1c(CNc2ncn[nH]2)cccc1OCC the results were Cycloheximide cs 4.7, Shiga toxin inh -0.2, Pf growth 96h 9.28µM*, SARS PLP yeast 1.0%, Pf growth 48h -24.4% and NS1 function inh 1.3%.
For Nc1ccccc1C(=O)N1O[C@@H]2C=C[C@H]1C2 the results were SARS PLP yeast 9.1%.
O=C(O)CCC(=O)Nc1ccc(Br)cn1 was read as Cycloheximide cs -4.6, Shiga toxin inh -13.2, SARS PLP yeast -2.1%, Pf growth 48h 28.1% and NS1 function inh -0.3%.
NC(=O)c1ccccc1OCC(=O)c1ccc(Cl)cc1 was read as Cycloheximide cs 2.3, Shiga toxin inh 16.6, Pf growth 96h 0.4%, SARS PLP yeast 3.6% and Pf growth 48h 4.15µM*.
COc1cccc(NC(=O)CNC(=O)c2ccccc2)c1 was read as Cycloheximide cs 26.9*, Shiga toxin inh 76.5*, Pf growth 96h -1.1%, SARS PLP yeast -0.2%, Pf growth 48h 61.6% and NS1 function inh 3.5%.
For O=C1CCCN1CCCNc1nc2c(S(=O)(=O)c3ccc(Br)cc3)nnn2c2ccccc12 the results were Cycloheximide cs 3.4, Shiga toxin inh -1.5, Pf growth 96h inconclusive, SARS PLP yeast 4.7%, Pf growth 48h inconclusive and NS1 function inh 6.3%.
C=CCn1c(SCCCC)nc(O)cc1=O was read as Cycloheximide cs -5.4, Shiga toxin inh -7.3, Pf growth 96h inconclusive, SARS PLP yeast -9.4%, Pf growth 48h 9.4% and NS1 function inh inconclusive.
CC(C)(C)c1cnnn1-c1ccc(NC(=O)c2ccc3c(c2)OCO3)cc1 was read as Cycloheximide cs 12.8*, Shiga toxin inh 27.9*, Pf growth 96h -4.5%, SARS PLP yeast -4.0%, Pf growth 48h inconclusive and NS1 function inh -67.6%.
Brc1ccccc1OCCCn1cnc2ccccc21 was read as Cycloheximide cs 35.4*, Shiga toxin inh 52.0, Pf growth 96h 84.3%, SARS PLP yeast 0.5% and NS1 function inh -57.1%.
Screening CC1=C(C(=O)Nc2ccccc2C(=O)NC2CCC(C)CC2)SCCO1 (stereo not drawn) returned Cycloheximide cs 16.0*, Shiga toxin inh 25.5, Pf growth 96h inconclusive, SARS PLP yeast -5.6%, Pf growth 48h -16.7% and NS1 function inh 7.2%.
For Cc1ccc2c(Cl)cc(Cl)c(OCC(=O)Nc3cc(S(=O)(=O)N(C)C)ccc3C)c2n1 the results were Cycloheximide cs -1.5, Shiga toxin inh 1.6, Pf growth 96h 11.7µM*, SARS PLP yeast -5.1%, Pf growth 48h inconclusive and NS1 function inh inconclusive.
`c1ccc(Oc2ncnc3oc(-c4ccccc4)cc23)cc1` gave Cycloheximide cs -0.7, Shiga toxin inh 2.3, Pf growth 96h -17.6%, SARS PLP yeast -0.1%, Pf growth 48h 38.2% and NS1 function inh -7.9%.
COc1ccc(-c2cc(=O)c3c(O)cc(O)c(-c4cc(-c5cc(=O)c6c(O)cc(OC)cc6o5)ccc4OC)c3o2)cc1 was read as Cycloheximide cs -0.7 and Shiga toxin inh 4.1.
O=C(NC(Cc1c[nH]c2ccccc12)C(=O)O)/C(=C/c1ccc2c(c1)OCO2)NC(=O)c1ccccc1 (stereo not drawn) was read as Cycloheximide cs -4.4, Shiga toxin inh -6.3, Pf growth 96h 48.7%, SARS PLP yeast 1.2% and Pf growth 48h -10.2%.
For CS(=O)(=O)N(CC(=O)N1CCc2ccccc2C1)Cc1ccccc1 the results were Cycloheximide cs -3.7, Shiga toxin inh -11.5, Pf growth 96h 52.1%, SARS PLP yeast 6.0% and NS1 function inh 2.7%.
For Cc1cc(/C=C(\C#N)C(=O)NCc2cccs2)c(C)[nH]1 the results were Cycloheximide cs 16.3*, Shiga toxin inh 67.2, Pf growth 96h -2.9%, SARS PLP yeast 0.9%, Pf growth 48h -23.8% and NS1 function inh -0.8%.
`Cc1ccc(S(=O)(=O)N(C)c2ccc(C(=O)NCCc3ccccc3)cc2)cc1` gave Cycloheximide cs 32.4*, Shiga toxin inh 62.0*, Pf growth 96h 10.4µM*, SARS PLP yeast 9.5%, Pf growth 48h inconclusive and NS1 function inh 1.5%.
CC(=O)Nc1ccc(N(CC(O)Cn2c3ccccc3c3ccccc32)S(=O)(=O)c2ccc(C)cc2)cc1 (stereo not drawn) was read as Cycloheximide cs 5.3, Shiga toxin inh -4.9, Pf growth 96h -0.6%, SARS PLP yeast 19.1%, Pf growth 48h 9.28µM* and NS1 function inh inconclusive.
CS(=O)(=O)N(CC(=O)NCc1ccncc1)c1cc(Cl)ccc1Cl was read as Cycloheximide cs 0.5, Shiga toxin inh -3.7, Pf growth 96h inconclusive, SARS PLP yeast 1.0%, Pf growth 48h -2.6% and NS1 function inh 2.1%.
COc1cc(/C=N/NS(=O)(=O)c2ccc(C(C)(C)C)cc2)cc([N+](=O)[O-])c1O was read as Cycloheximide cs 1.1, Shiga toxin inh -1.9, Pf growth 96h inconclusive, SARS PLP yeast 2.5%, Pf growth 48h -6.7% and NS1 function inh 9.7%.
Screening c1ccc(Oc2cccc(OCCn3cncn3)c2)cc1 returned Cycloheximide cs -1.6, Shiga toxin inh 11.2, Pf growth 96h 3.0%, SARS PLP yeast 0.7%, Pf growth 48h 22.7% and NS1 function inh -5.2%.
`O=C(CCSc1ccccc1)NCCSCc1ccco1` gave Cycloheximide cs 10.8*, Shiga toxin inh 6.9, Pf growth 96h inconclusive, SARS PLP yeast -21.1%, Pf growth 48h 118.9% and NS1 function inh -10.5%.
For CN(C)S(=O)(=O)c1cccc(-c2nn(-c3ccccc3)cc2/C=C2\SC(=S)NC2=O)c1 the results were Cycloheximide cs 6.8, Shiga toxin inh -8.6, Pf growth 96h 2.62µM*, SARS PLP yeast 18.7% and Pf growth 48h 4.65µM*.
For COc1ccc(Cl)cc1N(CC(=O)NCCSc1ccccn1)S(=O)(=O)c1ccccc1 the results were Cycloheximide cs -6.5, Shiga toxin inh -15.2, Pf growth 96h 1.65µM*, SARS PLP yeast -5.7%, Pf growth 48h -17.3% and NS1 function inh 5.2%.

Screening results (PubChem)
